{
  "source": "PubChem BioAssay AID686964",
  "about": "(The Scripps Research Institute Molecular Screening Center, 2013)",
  "note": "“And” between values parts separate entries of the source, which are not always exact repeats. Identical values can stand only once. The whole screen tested about 370,000 compounds, of which about 1,100 (0.3%) were called active. Only a selection was taken, and actives are over-represented in it overall. A number with no mark means an inactive call. No stated cut-off is given here; in the data, active means inhibition above about 13%; inactive means the rest.",
  "data": [
    {"target": "Methyl-CpG-binding domain protein 2 (Homo sapiens) (UniProt Q9UBB5)", "sequence (Q9UBB5 whole entry, looked up, the tested form may be a part)": "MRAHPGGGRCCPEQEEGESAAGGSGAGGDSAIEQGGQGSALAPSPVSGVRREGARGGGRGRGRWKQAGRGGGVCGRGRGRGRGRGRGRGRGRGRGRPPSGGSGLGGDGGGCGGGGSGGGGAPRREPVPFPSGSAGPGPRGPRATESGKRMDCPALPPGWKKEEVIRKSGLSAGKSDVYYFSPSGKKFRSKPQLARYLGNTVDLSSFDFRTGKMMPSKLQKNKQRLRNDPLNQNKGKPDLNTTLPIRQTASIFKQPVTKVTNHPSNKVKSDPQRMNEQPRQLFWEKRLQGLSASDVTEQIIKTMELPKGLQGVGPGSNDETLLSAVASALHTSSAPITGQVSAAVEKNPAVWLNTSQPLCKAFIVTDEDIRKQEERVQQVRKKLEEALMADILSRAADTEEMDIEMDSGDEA", "test": "MBD2-DBD methyl-oligonucleotide interaction blockers – biochemical, TR-FRET, DNA-binding domain, human, primary screen (AID 686964)", "conditions": "MBD2 binding to methylated oligonucleotide, at 4.4 µM, stronger effect = higher value", "values": [
      {"molecule": "O=c1[nH]cnc2c1c(-c1ccccc1)cn2-c1ccc(F)cc1", "inhibition": "4.57%"},
      {"molecule": "O=S1(=O)c2c(cccc2N2CCSCC2)Oc2ccccc2CN1Cc1cn(Cc2ccc(F)cc2)nn1", "inhibition": "-0.08%"},
      {"molecule": "Cc1cc(C(=O)NN=C/C=C/c2ccco2)n[nH]1", "inhibition": "-1.33%"},
      {"molecule": "CCCC[C@H](C(=O)N(CC)c1ccccc1)[C@@H](O)c1ccc2ccccc2c1", "inhibition": "-3.72%"},
      {"molecule": "Cc1cc(NCCc2c[nH]c3ccccc23)ccc1Oc1cccnc1", "inhibition": "-2.55%"},
      {"molecule": "CCOc1ccc(-n2c(SCC(=O)Nc3cc(C)c(NC(=O)c4ccccc4)cc3OC)nnc2-c2cccs2)cc1", "inhibition": "-6.74%"},
      {"molecule": "O=C(c1n[nH]c2c1CCC2)N1CCCC(Nc2cccc(F)c2)C1", "note": "(stereo unspecified)", "inhibition": "14.7% (active)"},
      {"molecule": "CC(=O)N1C[C@@H](CO)[C@@H](N(C)C(=O)C(C)(C)C)C[C@H]1c1ccccc1Br", "inhibition": "2.89%"},
      {"molecule": "CCOC(=O)c1ccn(-c2nc(-c3ccco3)cc(C(F)(F)F)n2)n1", "inhibition": "1.89%"},
      {"molecule": "C=CCN1C(=O)[C@@H](CC(=O)N2CCN(C(=O)OCC)CC2)[C@]2(C(=O)OCC)CCCCC/C=C/12", "inhibition": "4.9%"},
      {"molecule": "NC(=O)c1ncn([C@@H]2O[C@H](C(=O)O)[C@@H](O)[C@H]2O)n1", "inhibition": "2.1%"},
      {"molecule": "O=C1C(=O)N(Cc2ccc(-c3ccsc3)cc2)c2ccc(OC(F)(F)F)cc21", "inhibition": "-3.46%"},
      {"molecule": "COc1ccc(Cl)cc1NC(=O)CCS(=O)(=O)c1ccc(Br)cc1", "inhibition": "26.3% (active)"},
      {"molecule": "Cc1ccc(Cn2cc(COC(=O)N(C)Cc3ccccc3)nn2)cc1", "inhibition": "3.5%"},
      {"molecule": "CCCCOCCCNC(=O)C[C@H]1C[C@@]2(C(=O)OC)C(=C[C@H](C(C)(C)C)O[C@@H]2C)N(CCc2ccc(OC)c(OC)c2)C1=O", "inhibition": "2.62%"},
      {"molecule": "Cc1ccc(Cn2cc(CN3[C@@H](C)COc4cc(Br)ccc4S3(=O)=O)nn2)cc1", "inhibition": "-5.2%"},
      {"molecule": "Cc1nc(CNc2ncnc3ccc(-c4ccc5c(c4)OCO5)cc23)cs1", "inhibition": "-2.98%"},
      {"molecule": "COc1ccc(CNC(=O)C2CCC(CNc3c(N4CCOCC4)c(=O)c3=O)CC2)cc1", "note": "(stereo unspecified)", "inhibition": "-0.13% and -5.05%"},
      {"molecule": "COc1ccnc(NC(=S)N2CCN(c3ncc(C(F)(F)F)cc3Cl)CC2)c1", "inhibition": "6.09%"},
      {"molecule": "CCC(=O)Nc1cccc(C2=NOC3(C2)C[C@@H](C(N)=O)N(C(=O)c2cc([N+](=O)[O-])cc([N+](=O)[O-])c2C)C3)c1", "note": "(stereo partly specified)", "inhibition": "-0.08%"},
      {"molecule": "Cc1ccc(C(=O)NNC(=O)c2ccncc2)cc1S(=O)(=O)N1CCCCC1", "inhibition": "-3.54%"},
      {"molecule": "O=C(OC12CCCN(C1)/C(=C/c1cccnc1)C2)C1CCCC1", "note": "(stereo unspecified)", "inhibition": "-0.45%"},
      {"molecule": "COc1ccccc1C(=O)NNC(=O)CCN1C(=O)/C(=C\\c2ccccc2)SC1=S", "inhibition": "13.2% (active)"},
      {"molecule": "O=C(c1ccc(F)cc1)c1c[nH]c(C(=O)NCc2cccnc2)c1", "inhibition": "4.31%"},
      {"molecule": "O=S(=O)(c1ccccc1)N1CCC(c2ccccc2)CC1", "inhibition": "0.43%"},
      {"molecule": "CCOc1cc(-c2noc(CCCC(=O)NC3CCCCC3)n2)ccc1OC", "inhibition": "20.2% (active)"},
      {"molecule": "Cc1cc(OCc2cc(C(=O)NCc3cc(C(C)C)no3)no2)cc(C)c1Cl", "inhibition": "4.94%"},
      {"molecule": "COc1ccc(C2NC(=O)N(C)C(C)=C2[N+](=O)[O-])cc1", "note": "(stereo unspecified)", "inhibition": "0.13%"},
      {"molecule": "CCc1ccccc1NC(=O)CN(c1ccc(OC)cc1OC)S(=O)(=O)c1ccccc1[N+](=O)[O-]", "inhibition": "2.54%"},
      {"molecule": "COc1ccccc1OCC(=O)Nc1c2c(nn1-c1ccc(F)cc1)CS(=O)(=O)C2", "inhibition": "-1.49%"},
      {"molecule": "COC(=O)[C@]1(C#N)CC(=O)N(CC2CCCCC2)[C@@H]1c1ccccc1", "inhibition": "-3.31%"},
      {"molecule": "CC(C)Oc1ccc(C2NC(=O)NC2=O)cc1", "note": "(stereo unspecified)", "inhibition": "15.2% (active)"},
      {"molecule": "COc1ccc(Cl)cc1NC(=O)CN(C)Cc1ccc(OC)c(OC)c1", "inhibition": "0.39%"},
      {"molecule": "Cc1cc(C)c2nc3nc(C)cc(C)c3c(N)c2c1", "inhibition": "19.4% (active)"},
      {"molecule": "CCN(CC)S(=O)(=O)c1cc(C(=O)Nc2ccccn2)ccc1C", "inhibition": "2.21%"},
      {"molecule": "CCCNc1ncnc2sc(C)c(C)c12", "inhibition": "1.28%"},
      {"molecule": "COc1ccc(CCNC(=O)CN(c2ccccc2)S(=O)(=O)c2ccccc2)cc1", "inhibition": "2%"},
      {"molecule": "C=CCN1C(=O)c2ccc(C(=O)N3CCC(C(=O)OCC)CC3)cc2C1=O", "inhibition": "16.8% (active)"},
      {"molecule": "CC(C)CC(CC(C)C)=NNC(=O)c1ccc(CSc2nncn2C)cc1", "inhibition": "-5.89%"},
      {"molecule": "Cc1ccc(Cc2cnc(N)s2)o1", "inhibition": "19.8% (active)"},
      {"molecule": "CCOC(=O)C1C(=O)OC2(CCCC2)C1C(=O)OCC", "note": "(stereo unspecified)", "inhibition": "19.3% (active)"},
      {"molecule": "C=CCN(Cc1ccc2c(c1)OCO2)C(C#CC1CC1)C(C)(C)C", "note": "(stereo unspecified)", "inhibition": "3.04%"},
      {"molecule": "CN1C(c2ccc(F)cc2)=CS/C1=C(/C#N)c1nnc2n1-c1ccccc1SC2", "inhibition": "-4.62%"},
      {"molecule": "CCOc1ncccc1C(=O)Nc1ccc(S(=O)(=O)Nc2nc(C)cc(C)n2)cc1", "inhibition": "-2.5%"},
      {"molecule": "Nc1ccn([C@@H]2O[C@H](C(=O)N[C@H]3CCCCNC3=O)[C@@H](O)[C@H]2O)c(=O)n1", "inhibition": "-2.88%"},
      {"molecule": "COC(=O)c1ccc2nc(C3CCCCC3)c(Cc3cccc(F)c3)n2c1", "inhibition": "19% (active)"},
      {"molecule": "CC(C)(C)NC(=O)COC(=O)c1cc(Cl)ccc1[N+](=O)[O-]", "inhibition": "-1.21%"},
      {"molecule": "CCOc1ccccc1CN1CCN(C2CCC2)CC1CCO", "note": "(stereo unspecified)", "inhibition": "-1.77%"},
      {"molecule": "CCOc1ccc(-n2c(SCC(=O)Nc3ccc(OC)cc3)nc3sc4c(c3c2=O)CCN(C)C4)cc1", "inhibition": "23.5% (active)"},
      {"molecule": "C=C(C)C#CC(Cc1ccccc1)NCC1CC1", "note": "(stereo unspecified)", "inhibition": "-0.24%"},
      {"molecule": "CC1CCCCC12NC(=O)N(CC(=O)Nc1ccc(S(=O)(=O)Nc3ncccn3)cc1)C2=O", "note": "(stereo unspecified)", "inhibition": "5.36%"},
      {"molecule": "CCn1c(=O)n2n(c1=O)[C@@]1(C=C3CCCC[C@H]32)N=C(NC(=O)c2ccccc2)N(Cc2ccccc2)[C@H]1Cc1ccccc1", "inhibition": "-2.62%"},
      {"molecule": "COC(=O)C[C@H]1CC[C@H]2[C@H](COc3ccc(NC(=O)C4CC4)cc3C(=O)N2C)O1", "inhibition": "-4.11%"},
      {"molecule": "CCOc1ccc(N(CC(=O)NCCc2ccc(F)cc2)S(=O)(=O)c2ccccc2)cc1", "inhibition": "4.6%"},
      {"molecule": "Cc1cc(C(=O)OCC(=O)Nc2nccs2)c2ccccc2n1", "inhibition": "8.33%"},
      {"molecule": "CCOc1cc(-c2noc(CCC(=O)N3CCOCC3)n2)ccc1OC", "inhibition": "-5.56%"}
    ]}
  ]
}
